This is a sample that favours compounds with a hit; in the whole collection about 6% have one here.
D3 ag: qHTS of D3 Dopamine Receptor Agonist: qHTS; D3R DiscoveRx beta-arrestin cells, luminescence, 90 min; 410,000 tested, 0.58% active; D(3) dopamine receptor (Homo sapiens), P35462; max activation, %; in the data active means max activation above about 30%; further: 0% is about no effect
Target sequence (P35462 whole entry, looked up): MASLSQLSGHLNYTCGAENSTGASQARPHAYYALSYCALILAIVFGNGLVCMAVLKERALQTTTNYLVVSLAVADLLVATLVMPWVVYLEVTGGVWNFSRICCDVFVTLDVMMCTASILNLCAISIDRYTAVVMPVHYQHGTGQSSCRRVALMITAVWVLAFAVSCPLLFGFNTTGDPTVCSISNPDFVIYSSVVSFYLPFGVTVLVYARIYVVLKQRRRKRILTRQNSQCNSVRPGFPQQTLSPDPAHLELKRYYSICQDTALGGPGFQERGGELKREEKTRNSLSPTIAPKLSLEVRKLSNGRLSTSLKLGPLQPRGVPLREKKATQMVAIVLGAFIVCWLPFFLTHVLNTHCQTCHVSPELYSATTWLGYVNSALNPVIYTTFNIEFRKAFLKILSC
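Cells at 1500/well, incubated overnight, then treated with pinned compounds (dopamine as control) for 90 min at 37 degrees C. DiscoveRx reagent added for 30 - 60 minutes at room temperature; luminescence read.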
D1 ag: Allosteric Agonists of the Human D1 Dopamine Receptor: qHTS | HEK293 T-REx D1 cells, calcium flux, agonist mode | activation, % at 2 µM | 360,000 tested, 1% active | AID 504660, 2011; in the data active means activation above about 30%; further: 0% is about no effect
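Tetracycline-induced HEK293 TREx D1 cells, force-coupled to calcium signalling, were dye-loaded with a no-wash calcium kit. Compound was pin-added after a 10 s baseline. Fluorescence was read kinetically at 1 cycle/s for 180 s, with calcium rises flagged as agonism.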
D1 antagonist: Antagonist of Human D 1 Dopamine Receptor: qHTS | 360,000 tested, 3.2% active | HEK293 TREx D1 cells, calcium flux, dopamine EC80; active compounds read low | AID 504652, 2011 | activity change, negative = inhibition, % at 10 µM | D(1A) dopamine receptor (Homo sapiens), P21728; in the data active means activity change below about -30%; further: on the % scale 0 is the no-effect control and ±100 the full control effect
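Cells carrying a force-coupled, tetracycline-inducible human D1 receptor report calcium flux. Each well gets a 10 s baseline, compound with 180 s monitoring, then an EC80 dopamine stimulus with a second 180 s kinetic read.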
DRD3 antagonist: qHTS of D3 Dopamine Receptor Antagonist: qHTS | AID 652054, 2013 | D3R cells, DiscoveRx beta-arrestin luminescence, antagonist mode; active compounds read low | 360,000 tested, 2.5% active | max response, negative = inhibition, %; in the data active means max response below about -50%; inconclusive means no clear call, values can overlap the other calls; further: on the % scale 0 is the no-effect control and ±100 the full control effect
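Cells plated overnight at 1500 cells/well, then exposed to library compounds with dopamine controls for 90 minutes at 37 degrees C. DiscoveRx reagent added for 30–60 minutes at room temperature; luminescence read, quantitative HTS format.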
D1 PAM: Potentiators of Human D1 Dopamine Receptor: qHTS. D(1A) dopamine receptor (Homo sapiens), P21728. HEK293 TREx D1 cells, calcium flux, dopamine EC20 potentiation. potentiation, % at 10 µM. 360,000 tested, 0.036% active. AID 504651, 2011; in the data active means potentiation above about 30%; further: 0% is about no effect
BCR signal inh: qHTS Assay to Find Inhibitors of Chronic Active B-Cell Receptor Signaling; 340,000 tested, 0.05% active; Potency, µM (top dose mostly 46.1 µM), for the others: top-dose activity change, negative = inhibition, most hits filed as inhibitors; AID 493014, 2011; ABC-DLBCL IkBa-CBG/CBR reporter, luminescence ratio, 4 h; active means well fitted inhibition curve with a large enough effect in the signal ratio, with a control signal flat, not every such curve was filed as active; inconclusive means small, poorly fitted or top-dose-only effect, or effect the other way, or a change in a side signal; the % refers to the signal ratio;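 further: potency means the concentration at half of the fitted maximal effect; plate controls were basal doxycycline-induced cells for no effect and cells given 10 µM MG132 for full effect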
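Doxycycline induced both beetle luciferases in TMD8 lymphoma cells; IKK-driven degradation limits the IkappaBalpha-fused green signal, while red luminescence normalises for cell number and nonspecific effects. Compounds tested up to 46 uM, 4 hrs.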
Active calls of the source: *; ? = inconclusive; · = not tested or not shown.

SMILES | D3 ag | D1 ag | D1 antagonist | DRD3 antagonist | D1 PAM | BCR signal inh
COc1ccc(NC(=O)c2oc3ccccc3c2NC(=O)COc2ccccc2OC)c(OC)c1 | 58.3* | 1.4 | -6.8 | -1.4 | -6.2 | -1.2%
Cc1ccc(NC(=O)Cn2nnc3ccccc3c2=O)cc1C | 0.1 | 7.5 | -39.7* | -10.3 | -2.4 | 0.7%
Cc1ccc(OCC(=O)Nc2ccc(S(=O)(=O)Nc3cc(C)nc(C)n3)cc2)c(Br)c1 | -12.2 | 13.2 | -16.4 | · | -2.4 | ·
Cc1ccc(S(=O)(=O)N/N=C/c2ccc3nccnc3c2)cc1 | 51.8* | 1.9 | 5.9 | ? | 8.4 | ?
Cc1cccc(OCC(=O)Nc2ccccc2C(=O)OCc2cc(=O)n3ccsc3n2)c1 | -4.5 | -1.4 | 0.2 | · | 0.5 | ·
COc1ccccc1N1CCN(C(=S)Nc2ccc(S(=O)(=O)N3CCOCC3)cc2)CC1 | 1.8 | 4.1 | -15.2 | 0.1 | -3.6 | -21.5%
COc1cc(CNCCN(C)C)c(Br)cc1OCC(=O)NCc1ccccc1 | -8.4 | 3.4 | -33.6* | -15.3 | -3.5 | 2.1%
Cc1cccc(S(=O)(=O)NC(=O)C2(C)CCN2C(=O)Cc2ccc(Cl)cc2Cl)c1 (configuration not stated) | 3.3 | · | · | 25.0 | · | ·
CCOc1ccc(S(=O)(=O)NCCC2=CCCCC2)c2ccccc12 | 4.4 | 19.4 | -35.6* | -10.8 | -5.0 | 19.9%
O=C(Nc1ccc(C(F)(F)F)cc1)N1CCN(c2ccnc3cc(Cl)ccc23)CC1 | -4.5 | 13.2 | -36.8* | -2.1 | -13.7 | -0.5%
CCCSc1nnc(NC(=O)c2sc3nc(-c4cccs4)ccc3c2N)s1 | -5.6 | 43.1* | 2.3 | 27.3 | 0.6 | 8.9%
CSc1ccccc1N=CC1=C(O)CC(C)(C)CC1=O | -1.9 | -0.8 | 7.5 | ? | -2.4 | 12.3%
O=C(C(=O)N(Cc1ccccc1)Cc1ccccc1)c1c(-c2ccccc2)[nH]c2ccccc12 | 25.3 | · | · | 147.7 | · | ·
COc1ccc(C2C(=O)NN=C2C)cc1 (configuration not stated) | 9.2 | · | · | 0.0 | · | ·
CCOC(=O)[C@@H](C)N(C(=O)OC(C)(C)C)S(=O)(=O)N(Cc1ccccc1)[C@H](C(=O)OC)C(C)C | 4.3 | · | · | 24.0 | · | ·
Cc1ccc2c(c1)NC(=O)C(CC(=O)NCCCN1CCN(c3cc(Cl)ccc3C)CC1)O2 (configuration not stated) | -8.7 | 13.4 | -22.3 | -71.6* | -4.9 | -9.7%
Cc1ccccc1CNC(=O)C1CCCCN1S(=O)(=O)c1ccc(F)cc1 (configuration not stated) | -1.6 | 0.0 | -32.2* | · | -6.3 | ·
COc1ccc2c(c1)CO[C@]21O[C@H](CCO)C[C@H](O)[C@H]1O | -12.1 | · | · | -69.4* | · | ·
CC(C)CCOc1ccc(C(=O)NCC2OCCc3ccccc32)cc1 (configuration not stated) | 9.9 | 12.3 | -1.5 | · | -2.9 | ·
O=[N+]([O-])c1cccc(Cl)c1NCCNS(=O)(=O)c1ccc(Cl)cc1 | 8.4 | 1.3 | 2.4 | 1.7 | -11.0 | -13.5%
CCC(=O)Nc1cccc(-c2nnc(SCC(=O)NCc3ccco3)n2C)c1 | -10.4 | 6.7 | -0.6 | 4.7 | -3.1 | 1.2%
Cc1nnsc1SC(C)C(=O)O (configuration not stated) | -0.9 | 4.9 | -49.7* | 16.2 | -5.7 | -7.7%
CCN(CC)S(=O)(=O)c1ccc(C(=O)OCC(=O)NC2CCCC2)cc1 | 2.6 | 8.9 | -21.0 | 0.0 | -7.8 | -0.8%
CCOc1cccc(C2c3c(oc4ccccc4c3=O)C(=O)N2c2nc(C)c(C(=O)OC)s2)c1 (configuration not stated) | -5.1 | 0.9 | 5.5 | · | -1.1 | ·
Cc1ccc(N(C)S(=O)(=O)c2ccc(-c3coc(C)n3)cc2)cc1 | 5.6 | 0.4 | -38.6* | · | -5.5 | ·
SMILES | D3 ag | D1 ag | D1 antagonist | DRD3 antagonist | D1 PAM | BCR signal inh
CCOc1ccc(NC(=O)Cn2cc(C(=O)c3ccco3)c3ccccc32)cc1 | 9.9 | 2.8 | -4.5 | -24.7 | -6.0 | -11.4%
O=C(COC(=O)CNC(=O)c1ccc(Cl)cc1Cl)NNC(=O)c1ccccc1 | -5.5 | -0.4 | -17.4 | -20.9 | -14.9 | -0.8%
O=C(COC(=O)C1CCN(S(=O)(=O)c2cccs2)CC1)Nc1ccc(F)c(F)c1F | 0.5 | 10.0 | -35.6* | 15.5 | -5.2 | 2.6%
Cn1c(=O)cc(N2CCN(C(=O)c3ccco3)CC2)[nH]c1=O | -11.8 | 2.1 | -5.4 | -112.9* | -3.4 | 2.3%
Cc1cccn2c(=O)nc(SCC(=O)N3CCC(Cc4ccccc4)CC3)nc12 | -34.8 | 0.0 | 2.8 | -58.5* | -1.0 | 5.2%
O=C(Cn1ccc2ccccc2c1=O)NCCC(=O)N1CCN(c2cccc(Cl)c2)CC1 | -4.6 | 7.5 | 13.3 | 31.8 | -1.8 | -20.0%
CC(NC(=O)c1cc(-c2ccncc2)nc2ccc(Cl)cc12)C1CCCO1 (configuration not stated) | 1.3 | -0.3 | 3.7 | -5.3 | -1.2 | ?
O=C(NCc1ccccn1)C1CCC(CNS(=O)(=O)c2cccc3nsnc23)CC1 (configuration not stated) | 0.1 | 6.9 | 22.3 | 3.8 | -2.2 | 1.0%
CN(C)CCNC(=O)c1ccc(Cn2c(SCc3ccc(F)cc3)nc3cccnc32)cc1 | -6.9 | 9.3 | -1.6 | · | -3.8 | ·
CC(C)(CO)NC12CC3CC(CC(C3)C1)C2 | 1.4 | 3.3 | -9.6 | -13.7 | -1.1 | -1.9%
O=C(NCCC1=CCCCC1)c1ccc2c(c1)N(Cc1cccc(Cl)c1)C(=O)c1ccccc1S2(=O)=O | -17.0 | 2.7 | 3.8 | · | -4.0 | ?
O=C(CSc1ccccn1)Nc1ccc(Cl)c([N+](=O)[O-])c1 | -0.6 | 7.5 | -33.7* | -15.3 | -4.8 | 1.1%
O=S(=O)(NCCc1csc2nc(-c3ccccc3)nn12)c1ccc(Oc2ccccc2)cc1 | 3.7 | 4.5 | · | · | -2.0 | 18.1%
CCCN1C(=O)c2cccc3c(N4CCCCC4)ccc(c23)C1=O | 1.9 | 63.3* | 7.9 | -7.8 | -3.1 | 0.9%
c1ccc(CNCCC(Cc2ccccc2)c2ccco2)cc1 (configuration not stated) | -34.3 | 18.9 | -2.4 | -10.4 | -6.5 | -11.5%
C(#Cc1ccc(C#CCN2CCCC2)cc1)CN1CCCC1 | -9.7 | 8.5 | -32.3* | 12.2 | -4.2 | 4.3%
Cc1c(CCC(=O)N2CCC(C(=O)O)CC2)c(=O)oc2cc3oc4c(c3cc12)CCCC4 | 41.9* | 0.7 | -9.0 | 95.6 | 2.0 | ?
Cc1ccc(NCc2nnc(SCCN3CCCCC3)n2CC2CCCO2)cc1Cl (configuration not stated) | -7.9 | 3.0 | 6.5 | -51.3* | -3.0 | 3.4%

Source: PubChem (National Center for Advancing Translational Sciences (NCATS))
